# Measured values as given in the supplement of paper PMC4466140.
# B1: unnamed (peptide)
# chain: NIKVLLNPKLGKPVK
# B2: unnamed (peptide)
# chain: KRRTSLFPWLHKPGI
# Molecular target: CaNbp2
# Test: SPOT peptide array binding signal intensity (averaged, normalized) (arbitrary units (background-subtracted, floor 0; scale differs between SH3 domains)); higher = stronger binding of the SH3 domain to the peptide
# Outline: (§1)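 GST-fused SH3 domains from four yeast species were expressed in E. coli BL21(DE3), purified on glutathione Sepharose and incubated at 10 μg/ml overnight at 4°C in TBS-based blocking buffer on cellulose membranes carrying synthetic 15-mer peptides, with cysteines replaced by serines. Bound protein was detected with anti-GST antibody, an HRP anti-mouse secondary and luminol, then imaged and quantified with Genespotter. Binding signal is the normalized, background-subtracted spot intensity averaged over replicates, in arbitrary units that differ between domains.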
row,Binder,SPOT peptide array binding signal intensity
1,B1,325
2,B2,402

# Molecular target: CaRvs167
# Test: as above
# Outline: as §1
row,Binder,SPOT peptide array binding signal intensity
1,B1,105
2,B2,5.67

# Molecular target: CaRvs167-3
# Test: as above
# Outline: as §1
row,Binder,SPOT peptide array binding signal intensity
1,B1,752
2,B2,34.2

# Molecular target: CaSho1
# Test: as above
# Outline: as §1
row,Binder,SPOT peptide array binding signal intensity
1,B1,700
2,B2,664

# Molecular target: CaSla1-D1-D2
# Test: as above
# Outline: as §1
row,Binder,SPOT peptide array binding signal intensity
1,B1,2
2,B2,5.5

# Molecular target: CaSla1-D3
# Test: as above
# Outline: as §1
row,Binder,SPOT peptide array binding signal intensity
1,B1,26
2,B2,≤ 0

# Molecular target: ScAbp1
# Test: as above
# Outline: as §1
row,Binder,SPOT peptide array binding signal intensity
1,B1,48
2,B2,19

# Molecular target: ScBbc1
# Test: as above
# Outline: as §1
row,Binder,SPOT peptide array binding signal intensity
1,B1,0.25
2,B2,5.75

# Molecular target: ScBem1-D1
# Test: as above
# Outline: as §1
row,Binder,SPOT peptide array binding signal intensity
1,B1,7
2,B2,2

# Molecular target: ScBzz1-D1
# Test: as above
# Outline: as §1
row,Binder,SPOT peptide array binding signal intensity
1,B1,32
2,B2,5.5

# Molecular target: ScBzz1-D2
# Test: as above
# Outline: as §1
row,Binder,SPOT peptide array binding signal intensity
1,B1,207
2,B2,2.5

# Molecular target: ScCyk3
# Test: as above
# Outline: as §1
row,Binder,SPOT peptide array binding signal intensity
1,B1,10.5
2,B2,311

# Molecular target: ScFus1
# Test: as above
# Outline: as §1
row,Binder,SPOT peptide array binding signal intensity
1,B1,527
2,B2,224

# Molecular target: ScHof1
# Test: as above
# Outline: as §1
row,Binder,SPOT peptide array binding signal intensity
1,B1,1.25
2,B2,≤ 0

# Molecular target: ScHse1
# Test: as above
# Outline: as §1
row,Binder,SPOT peptide array binding signal intensity
1,B1,1460
2,B2,2010

# Molecular target: ScLsb1
# Test: as above
# Outline: as §1
row,Binder,SPOT peptide array binding signal intensity
1,B1,5.75
2,B2,≤ 0

# Molecular target: ScLsb2
# Test: as above
# Outline: as §1
row,Binder,SPOT peptide array binding signal intensity
1,B1,1
2,B2,7.5

# Molecular target: ScLsb3
# Test: as above
# Outline: as §1
row,Binder,SPOT peptide array binding signal intensity
1,B1,1.53e-05
2,B2,54

# Molecular target: ScLsb4
# Test: as above
# Outline: as §1
row,Binder,SPOT peptide array binding signal intensity
1,B1,3
2,B2,≤ 0

# Molecular target: ScMyo3
# Test: as above
# Outline: as §1
row,Binder,SPOT peptide array binding signal intensity
1,B1,1
2,B2,3

# Molecular target: ScMyo5
# Test: as above
# Outline: as §1
row,Binder,SPOT peptide array binding signal intensity
1,B1,1
2,B2,1.5

# Molecular target: ScNbp2
# Test: as above
# Outline: as §1
row,Binder,SPOT peptide array binding signal intensity
1,B1,29
2,B2,230

# Molecular target: ScPex13
# Test: as above
# Outline: as §1
row,Binder,SPOT peptide array binding signal intensity
1,B1,4.5
2,B2,1

# Molecular target: ScRvs167
# Test: as above
# Outline: as §1
row,Binder,SPOT peptide array binding signal intensity
1,B1,21.8
2,B2,7.67

# Molecular target: ScSho1
# Test: as above
# Outline: as §1
row,Binder,SPOT peptide array binding signal intensity
1,B1,696
2,B2,512

# Molecular target: ScSla1-D1-D2
# Test: as above
# Outline: as §1
row,Binder,SPOT peptide array binding signal intensity
1,B1,42
2,B2,56.5

# Molecular target: ScSla1-D3
# Test: as above
# Outline: as §1
row,Binder,SPOT peptide array binding signal intensity
1,B1,7.75
2,B2,≤ 0

# Molecular target: SpAbp1-D1
# Test: as above
# Outline: as §1
row,Binder,SPOT peptide array binding signal intensity
1,B1,30.5
2,B2,420

# Molecular target: SpBbc1
# Test: as above
# Outline: as §1
row,Binder,SPOT peptide array binding signal intensity
1,B1,11.2
2,B2,≤ 0

# Molecular target: SpBzz1-D1
# Test: as above
# Outline: as §1
row,Binder,SPOT peptide array binding signal intensity
1,B1,132
2,B2,27

# Molecular target: SpBzz1-D2
# Test: as above
# Outline: as §1
row,Binder,SPOT peptide array binding signal intensity
1,B1,≤ 0
2,B2,≤ 0

# Molecular target: SpCyk3
# Test: as above
# Outline: as §1
row,Binder,SPOT peptide array binding signal intensity
1,B1,≤ 0
2,B2,3

# Molecular target: SpHof1
# Test: as above
# Outline: as §1
row,Binder,SPOT peptide array binding signal intensity
1,B1,75.5
2,B2,54

# Molecular target: SpHof1-2
# Test: as above
# Outline: as §1
row,Binder,SPOT peptide array binding signal intensity
1,B1,13
2,B2,2.75

# Molecular target: SpHof1-3
# Test: as above
# Outline: as §1
row,Binder,SPOT peptide array binding signal intensity
1,B1,640
2,B2,586

# Molecular target: SpHse1
# Test: as above
# Outline: as §1
row,Binder,SPOT peptide array binding signal intensity
1,B1,558
2,B2,844

# Molecular target: SpLsb1
# Test: as above
# Outline: as §1
row,Binder,SPOT peptide array binding signal intensity
1,B1,1.75
2,B2,0.5

# Molecular target: SpLsb4
# Test: as above
# Outline: as §1
row,Binder,SPOT peptide array binding signal intensity
1,B1,26
2,B2,8.5

# Molecular target: SpMyo1
# Test: as above
# Outline: as §1
row,Binder,SPOT peptide array binding signal intensity
1,B1,≤ 0
2,B2,2.5

# Molecular target: SpNbp2
# Test: as above
# Outline: as §1
row,Binder,SPOT peptide array binding signal intensity
1,B1,95.5
2,B2,418

# Molecular target: SpPex13
# Test: as above
# Outline: as §1
row,Binder,SPOT peptide array binding signal intensity
1,B1,13
2,B2,6.5

# Molecular target: SpRvs167
# Test: as above
# Outline: as §1
row,Binder,SPOT peptide array binding signal intensity
1,B1,18.2
2,B2,≤ 0

# Molecular target: SpSla1-D1-D2
# Test: as above
# Outline: as §1
row,Binder,SPOT peptide array binding signal intensity
1,B1,≤ 0
2,B2,≤ 0

# Molecular target: SpSla1-D3
# Test: as above
# Outline: as §1
row,Binder,SPOT peptide array binding signal intensity
1,B1,4
2,B2,4

# Molecular target: AgAbp1
# Test: as above
# Outline: as §1
row,Binder,SPOT peptide array binding signal intensity
1,B2,14

# Molecular target: AgBbc1
# Test: as above
# Outline: as §1
row,Binder,SPOT peptide array binding signal intensity
1,B2,19.2

# Molecular target: AgBem1-D1
# Test: as above
# Outline: as §1
row,Binder,SPOT peptide array binding signal intensity
1,B2,13

# Molecular target: AgBzz1-D1
# Test: as above
# Outline: as §1
row,Binder,SPOT peptide array binding signal intensity
1,B2,15

# Molecular target: AgBzz1-D2
# Test: as above
# Outline: as §1
row,Binder,SPOT peptide array binding signal intensity
1,B2,17

# Molecular target: AgCyk3
# Test: as above
# Outline: as §1
row,Binder,SPOT peptide array binding signal intensity
1,B2,4

# Molecular target: AgFus1
# Test: as above
# Outline: as §1
row,Binder,SPOT peptide array binding signal intensity
1,B2,202

# Molecular target: AgHof1
# Test: as above
# Outline: as §1
row,Binder,SPOT peptide array binding signal intensity
1,B2,14

# Molecular target: AgHse1
# Test: as above
# Outline: as §1
row,Binder,SPOT peptide array binding signal intensity
1,B2,1230

# Molecular target: AgLsb1
# Test: as above
# Outline: as §1
row,Binder,SPOT peptide array binding signal intensity
1,B2,1

# Molecular target: AgLsb4
# Test: as above
# Outline: as §1
row,Binder,SPOT peptide array binding signal intensity
1,B2,53

# Molecular target: AgMyo5
# Test: as above
# Outline: as §1
row,Binder,SPOT peptide array binding signal intensity
1,B2,≤ 0

# Molecular target: AgNbp2
# Test: as above
# Outline: as §1
row,Binder,SPOT peptide array binding signal intensity
1,B2,196

# Molecular target: AgRvs167
# Test: as above
# Outline: as §1
row,Binder,SPOT peptide array binding signal intensity
1,B2,2.33

# Molecular target: AgSho1
# Test: as above
# Outline: as §1
row,Binder,SPOT peptide array binding signal intensity
1,B2,23

# Molecular target: AgSla1-D1-D2
# Test: as above
# Outline: as §1
row,Binder,SPOT peptide array binding signal intensity
1,B2,297

# Molecular target: AgSla1-D3
# Test: as above
# Outline: as §1
row,Binder,SPOT peptide array binding signal intensity
1,B2,5.5

# Molecular target: CaAbp1-D1
# Test: as above
# Outline: as §1
row,Binder,SPOT peptide array binding signal intensity
1,B2,736

# Molecular target: CaAbp1-D2
# Test: as above
# Outline: as §1
row,Binder,SPOT peptide array binding signal intensity
1,B2,682

# Molecular target: CaBbc1
# Test: as above
# Outline: as §1
row,Binder,SPOT peptide array binding signal intensity
1,B2,53.2

# Molecular target: CaBem1-D1
# Test: as above
# Outline: as §1
row,Binder,SPOT peptide array binding signal intensity
1,B2,≤ 0

# Molecular target: CaBzz1-D1
# Test: as above
# Outline: as §1
row,Binder,SPOT peptide array binding signal intensity
1,B2,35

# Molecular target: CaBzz1-D2
# Test: as above
# Outline: as §1
row,Binder,SPOT peptide array binding signal intensity
1,B2,22

# Molecular target: CaCyk3
# Test: as above
# Outline: as §1
row,Binder,SPOT peptide array binding signal intensity
1,B2,5

# Molecular target: CaFus1
# Test: as above
# Outline: as §1
row,Binder,SPOT peptide array binding signal intensity
1,B2,727

# Molecular target: CaHof1
# Test: as above
# Outline: as §1
row,Binder,SPOT peptide array binding signal intensity
1,B2,≤ 0

# Molecular target: CaHse1
# Test: as above
# Outline: as §1
row,Binder,SPOT peptide array binding signal intensity
1,B2,42.8

# Molecular target: CaLsb1
# Test: as above
# Outline: as §1
row,Binder,SPOT peptide array binding signal intensity
1,B2,0.5

# Molecular target: CaLsb4
# Test: as above
# Outline: as §1
row,Binder,SPOT peptide array binding signal intensity
1,B2,59.5

# Molecular target: CaMyo5
# Test: as above
# Outline: as §1
row,Binder,SPOT peptide array binding signal intensity
1,B2,0.25
